# Data reported in PubChem BioAssay AID623911 (Vanderbilt High Throughput Screening Facility, 2012).
# Screen size: about 2,100 compounds; about 770 (37%) were called active. The list shows a part of the results. Values without a mark were called inactive.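 The calls were made as follows: active = by-eye trace score of 1 for enhancers or -1 for inhibitors, so actives lie on both sides (some results past the limit were not filed as active); inactive = score 0, or 3 fluorescent, or 4 baseline rise.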
# Molecular target: G protein-activated inward rectifier potassium channel 2 (Homo sapiens) + G protein-activated inward rectifier potassium channel 1 (Homo sapiens) (UniProt P48051+P48549)
# Sequence (P48051 whole entry, looked up): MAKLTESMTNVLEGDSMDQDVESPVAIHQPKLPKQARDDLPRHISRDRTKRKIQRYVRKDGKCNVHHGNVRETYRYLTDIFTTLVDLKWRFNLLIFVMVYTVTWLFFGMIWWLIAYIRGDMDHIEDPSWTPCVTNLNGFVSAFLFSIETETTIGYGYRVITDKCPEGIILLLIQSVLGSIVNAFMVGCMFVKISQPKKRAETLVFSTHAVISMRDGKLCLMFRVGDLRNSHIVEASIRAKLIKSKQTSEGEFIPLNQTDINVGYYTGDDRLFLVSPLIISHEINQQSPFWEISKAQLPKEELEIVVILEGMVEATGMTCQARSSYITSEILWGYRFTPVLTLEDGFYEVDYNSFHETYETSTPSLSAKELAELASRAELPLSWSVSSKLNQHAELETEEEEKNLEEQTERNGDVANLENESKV
# Sequence (P48549 whole entry, looked up): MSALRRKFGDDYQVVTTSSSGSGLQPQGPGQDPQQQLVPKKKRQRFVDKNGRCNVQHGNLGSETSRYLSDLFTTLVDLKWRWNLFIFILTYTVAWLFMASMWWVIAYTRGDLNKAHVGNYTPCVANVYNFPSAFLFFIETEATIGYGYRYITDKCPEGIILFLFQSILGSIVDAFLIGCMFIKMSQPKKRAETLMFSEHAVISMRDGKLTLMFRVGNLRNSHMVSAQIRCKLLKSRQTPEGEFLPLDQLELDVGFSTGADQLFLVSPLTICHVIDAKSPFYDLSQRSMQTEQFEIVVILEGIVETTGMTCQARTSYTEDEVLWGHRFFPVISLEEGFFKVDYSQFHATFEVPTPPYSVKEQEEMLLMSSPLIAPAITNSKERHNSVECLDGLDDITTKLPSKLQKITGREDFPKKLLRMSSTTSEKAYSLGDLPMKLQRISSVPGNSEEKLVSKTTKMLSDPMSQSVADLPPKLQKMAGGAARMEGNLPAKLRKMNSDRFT
# Experiment: GIRK1/2 thallium flux modulators, retest, confirmation, cell-based, HEK293 rmGlu8/hGIRK1/2, FluoZin-2 (AID 623911)
# Details: HEK293 rmGlu8/hGIRK1/2, thallium flux FluoZin-2; actives lie on both sides; glutamate co-added at its EC20 level
row,SMILES,manual score
1,Fc1cccc(-n2c(-c3ccco3)nc3nc4ccccc4nc32)c1,0
2,C=CCNC(=S)Nc1nc2c(cc1C(=O)OCC)CCCC2,1 (active)
3,Cc1cc2[nH]c(=O)c3ccccc3n2n1,0
4,COC(=O)c1cccc(NC(=S)Nc2cccc(Cl)c2Cl)c1,0
5,CC(C)n1cc(NC(=O)c2cc(-c3ccccc3)on2)cn1,1 (active)
6,c1ccc(-c2nnc3n2NC(c2ccc4c(c2)OCO4)S3)cc1 (stereo not drawn),1 (active)
7,NS(=O)(=O)c1ccc(NC(=O)C2COc3ccccc3O2)cc1 (stereo not drawn),0
8,Cc1ccc2nc(NC(=S)NC(=O)c3cccs3)sc2c1,0
9,Cc1ccc(C)c(N=C2CCCN2Cc2ccccc2)c1C#N,-1 (active)
10,O=C(C1CCCN1S(=O)(=O)c1cccc2cccnc12)N1CCc2ccccc21 (stereo not drawn),0
11,Cc1ccc(NC(=O)COn2nnc3ccc(S(=O)(=O)N(C)C)cc32)cc1F,0
12,COc1ccc(C(=O)NC(=S)N2CCC(C)CC2)cc1,1 (active)
13,COc1ccccc1C(=O)NC(=S)NNC(=O)c1sc2ccccc2c1Cl,0
14,CCN(Cc1ccccc1)C(c1ccccn1)c1nnnn1C1CCCCC1 (stereo not drawn),-1 (active)
15,O=C(Nc1ncc(Br)s1)C(Cc1ccccc1)n1cccc1 (stereo not drawn),1 (active)
16,CCc1ccc2c(c1)C1(NN=C(c3ccc(C)cc3)S1)C(=O)N2 (stereo not drawn),0
17,COc1ccc(CN2CCNC(=O)C2CC(=O)O)cc1OC (stereo not drawn),0
18,N/C(=N\OC(=O)Cc1ccccc1)c1ccc(Br)cc1,0
19,Cc1ccc(-c2c(C)sc(NC(=O)C3C4CCC(O4)C3C(=O)O)c2C(=O)OC(C)C)cc1 (stereo not drawn),0
20,CCCCCC(=O)NC(=S)NNC(=O)c1ccc([N+](=O)[O-])cc1,1 (active)
21,CCOC(=O)c1ccccc1NC(=O)CSc1nnc(Cc2cccn2C)n1-c1ccc(F)cc1,-1 (active)
22,O=C(N1CCCCC1)N1CCN(C(=O)N(c2ccccc2)c2ccccc2)CC1,0
23,O=C(NC(=S)Nc1ccc(N2CCOCC2)cc1)c1ccco1,0
24,Cn1c(=O)c2c(nc(-n3ccnc3)n2Cc2ccccc2)n(C)c1=O,0
25,C=C(C)C1CC=C(C)/C(=N/NC(=O)COc2cccc(C)c2)C1 (stereo not drawn),1 (active)
26,O=C(Nc1ccccc1)c1ccccc1NS(=O)(=O)c1ccc(Cl)s1,-1 (active)
27,CC(=O)Nc1cccc2c1C(=O)N(c1cccc(C)c1)C2=O,0

row,SMILES,manual score
1,CC(=O)C1=C(C)NC(SCC(=O)c2ccc(Cl)cc2Cl)=C(C#N)C1c1ccco1 (stereo not drawn),-1 (active)
2,COc1ccc2cc(Br)ccc2c1CC(=O)NC1CC(C)(C)NC(C)(C)C1,0
3,CC12CCC(C(=O)N3CCCc4ccccc43)(CC1=O)C2(C)C (stereo not drawn),0
4,CC(C)(C)C(=O)NC(=S)NNC(=O)c1sc2ccccc2c1Cl,1 (active)
5,COc1cccc(/C=N/n2c(=S)n(C)c3ccccc32)c1OC,0
6,CCCCN(CCCC)c1nc2ccccc2nc1C(C#N)C(=O)NCCCOC (stereo not drawn),3
7,C=CCN(CC=C)C(=S)NC(=O)c1ccc(OC)c(Br)c1,1 (active)
8,CCCCn1c(=O)[nH]c2nc3cc(N)ccc3nc2c1=O,3
9,CCc1c(O)nc(SCC(=O)Nc2ccc(OC)cc2)n(C2CCCCC2)c1=O,0
10,C/C(=N\O)C(C)NC(=O)c1ccccc1 (stereo not drawn),-0.5
11,Cc1ccccc1NC(=S)NC(=O)c1cc(-c2ccccc2)nc2ccccc12,0
12,Cc1ccc(NC(=S)NCc2ccccc2)cc1[N+](=O)[O-],1 (active)
13,CC(=O)Nc1ccc(SCC(=O)c2cc(C)n(-c3ccccc3F)c2C)cc1,0
14,O=C(NC(=S)N1CCCc2ccccc21)c1ccc(Br)cc1,1 (active)
15,COc1cccc(NC(=O)C(Sc2nc3ccccc3c(=O)n2CC(C)C)c2ccccc2)c1 (stereo not drawn),0
16,CC(C)OC(=O)/C(=C/c1cccnc1)NC(=O)c1ccccc1,0
17,O=C(Nc1nnc(-c2ccc(Cl)cc2)o1)c1nc2ccccc2s1,1 (active)
18,S=c1[nH]nc(CSc2nc3ccccc3s2)n1C1CCCCC1,0
19,COc1ccc(/C(C)=N/NC(=S)NCc2ccco2)cc1,0
20,O=c1c2ccccc2nc(SCc2cn3ccsc3n2)n1-c1ccc(F)cc1,0
21,CS(=O)(=O)N(CCc1ccccc1)CC(=O)NCc1ccc2c(c1)OCO2,0
22,CCN1CCN(C(=O)c2ccc3c(=O)n(C4CCCC4)c(=S)[nH]c3c2)CC1,0
23,CC1(C)CC(=S)Nc2ccccc2S1,0
24,Cc1c(C(=O)N2CCc3ccccc32)oc2c1C(=O)CC(C)(C)C2,0
25,CCOC(=O)c1c(NS(=O)(=O)c2cccc(OC)c2)sc2c1CCC2,1 (active)
26,CCn1c(N)c(C(=O)NCc2ccco2)sc1=S,0
